# What was measured:
# Assay in all cases: PBM binding z-score (relative to random genomic background probes); higher = stronger binding; sequences stand for … in GC…GCGATTGACAGCGTAGAATGAAGG
# [1] = system: FXR:RXRa (NR concentration 270 nM, RXRa partner concentration 90 nM)
# Method in brief: (§1)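 Regression normalization was applied to scanned fluorescence from custom Agilent 4×180K protein-binding microarrays. Before scanning, arrays were incubated 1 h with ligand-free nuclear receptor dimers, and binding was detected with antibodies against each partner (one per run). Binding z-scores use the random background probes as reference.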
# [2] = system: LXRa:RXRa (NR concentration 270 nM, RXRa partner concentration 90 nM)
# Method in brief: as §1
# [3] = system: LXRa homodimer (NR concentration 270 nM)
# Method in brief: as §1
# [4] = system: LXRb:RXRa (NR concentration 270 nM, RXRa partner concentration 90 nM)
# Method in brief: as §1
# [5] = system: LXRb homodimer (NR concentration 270 nM)
# Method in brief: as §1
# [6] = system: PPARa:RXRa (NR concentration 270 nM, RXRa partner concentration 90 nM)
# Method in brief: as §1
# [7] = system: PPARg:RXRa (NR concentration 180 nM, RXRa partner concentration 90 nM)
# Method in brief: as §1
# [8] = system: PPARg:RXRa 270nM:90nM, anti-RXR (NR concentration 270 nM, RXRa partner concentration 90 nM)
# Method in brief: as §1
# [9] = system: PPARg:RXRa 30nM:10nM, anti-RXR (NR concentration 30 nM, RXRa partner concentration 10 nM)
# Method in brief: as §1
# [10] = system: PPARg:RXRa 90nM:30nM, anti-RXR (NR concentration 90 nM, RXRa partner concentration 30 nM)
# Method in brief: as §1
# [11] = system: PPARg:RXRa DBDmut IVT, anti-RXR (DBD mutation: RXRa K156A/R161A, NR concentration 270 nM, RXRa partner concentration 90 nM)
# Method in brief: as §1
# [12] = system: PPARg:RXRa IVT, anti-PPARg (NR concentration 270 nM, RXRa partner concentration 90 nM)
# Method in brief: as §1
# [13] = system: PPARg DBDmut:RXRa IVT, anti-PPARg (DBD mutation: PPARg1 K132A/R137A, NR concentration 270 nM, RXRa partner concentration 90 nM)
# Method in brief: as §1
# [14] = system: PPARg DBDmut IVT, anti-PPARg (DBD mutation: PPARg1 K132A/R137A, NR concentration 270 nM)
# Method in brief: as §1
# [15] = system: PPARg homodimer (NR concentration 180 nM)
# Method in brief: as §1
# [16] = system: PXR:RXRa (NR concentration 270 nM, RXRa partner concentration 90 nM)
# Method in brief: as §1
# [17] = system: PXR homodimer (NR concentration 270 nM)
# Method in brief: as §1
# [18] = system: RARa:RXR (NR concentration 270 nM, RXRa partner concentration 90 nM)
# Method in brief: as §1
# [19] = system: RARa homodimer (NR concentration 270 nM)
# Method in brief: as §1
# [20] = system: RARb:RXRa (NR concentration 270 nM, RXRa partner concentration 90 nM)
# Method in brief: as §1
Sequence,PBM binding z-score [1],PBM binding z-score [2],PBM binding z-score [3],PBM binding z-score [4],PBM binding z-score [5],PBM binding z-score [6],PBM binding z-score [7],PBM binding z-score [8],PBM binding z-score [9],PBM binding z-score [10],PBM binding z-score [11],PBM binding z-score [12],PBM binding z-score [13],PBM binding z-score [14],PBM binding z-score [15],PBM binding z-score [16],PBM binding z-score [17],PBM binding z-score [18],PBM binding z-score [19],PBM binding z-score [20]
TCTTGTAGATCAAGCAGTTTAAGAAAGCCTGAGT,0.227,0.026,-0.29,0.14,-0.263,0.321,-0.75,1.11,2.54,2.03,1.32,0.194,0.902,-0.105,-0.414,0.133,-0.14,0.0935,-0.0919,-0.137
TAGCCTAGGTCATTCAGAGGCCAGTATAGAAAGC,4.56,3.63,0.829,2.82,0.598,3.63,2.34,2.29,0.542,1.47,1.43,2.85,0.547,0.364,2,2.58,-0.166,3.25,-0.206,4.09
CGAACTAGGGCAGAACAGGACAGTGAAGGATGAT,-0.103,-0.326,-0.302,-0.521,-0.666,1.4,2.24,1.47,0.448,0.819,5.8,5.34,0.749,1.12,0.692,-0.477,-0.0295,0.592,0.348,0.687
CGTCTAAGTTCAACTAAGGTAACGTAAAGCACGC,5.42,4.54,1.66,2.8,0.991,3.67,1.24,2.06,0.533,1.24,0.256,0.683,0.378,0.759,1.95,5.04,4.82,3.08,1.48,4
AGACTGAGGTTATTAAGATCAGGGAATTGCGGTC,1.39,1.31,0.0697,1.16,-0.265,2.03,0.624,0.982,0.0377,0.409,0.46,0.765,0.238,-0.249,0.438,1.08,0.427,1.52,0.126,1.4
TCGAGTAGGTTAGTCAGGGCATTCAGCCAACATA,0.179,0.175,-0.126,0.121,-0.771,0.625,0.0481,0.99,1.13,0.992,1.73,1.72,0.0156,-0.832,0.613,0.173,0.204,0.135,0.35,0.484
GCTATTCGTTGAAAGGGCAACCGAATGATTCTCG,0.141,0.488,0.342,0.644,-0.0285,1.61,1.23,2.56,0.831,2.16,0.00432,0.413,0.733,0.234,0.801,0.591,-0.255,0.689,0.463,1.8
